This note sets out measurements from PubChem BioAssay (NCI).

Test systems include SR leukemia; RPMI-8226 leukemia; OVCAR-8 ovarian; OVCAR-5 ovarian; OVCAR-4 ovarian; SK-OV-3 ovarian; IGROV1 ovarian; OVCAR-3 ovarian; HS 578T breast; NCI/ADR-RES ovarian.
What all share (assay): NCI-60 one-dose screen, 48 h (100 = growth as untreated, 0 = no growth, -100 = all killed)
Common to all, as to details: 10 µM unless noted

Compounds without any hit were thinned out: in the full panel of roughly 83,000, 20% have a hit.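 Activity criterion: percent growth below 10, measured after cells in 96-well plates were exposed to a single compound concentration for 48 hours.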 Unmarked numbers belong to inactive results. Active and inactive are the calls of the source.

Turning to `Nc1n[nH]c2cccc(C#Cc3cccc(C(=O)Nc4cc(C(F)(F)F)cc(C(F)(F)F)c4)c3)c12`, the growth is 49.7% with SR leukemia; 52.6% in the assay with RPMI-8226 leukemia; 82.9% in the assay on OVCAR-8 ovarian; 75.9% in the assay with OVCAR-5 ovarian; 85.4% in the assay on OVCAR-4 ovarian; 109% in the assay with SK-OV-3 ovarian. For the same compound, the growth in the assay with IGROV1 ovarian was 45.7%; with OVCAR-3 ovarian, 90.6%; with HS 578T breast it was 54.9%; in the assay with NCI/ADR-RES ovarian, 74.2%.
Take `O=c1c2cnn(-c3ccccc3)c2n2c(CN3CCOCC3)nnc2n1-c1ccccc1`: the growth in the assay on SR leukemia was 104%; in the assay with RPMI-8226 leukemia, 102%; in the assay with OVCAR-8 ovarian it was 100%; in the assay with OVCAR-5 ovarian, 114%; in the assay on OVCAR-4 ovarian, 104%; with SK-OV-3 ovarian, 88.2%. Moreover, the growth was 109% in the assay on IGROV1 ovarian, 105% in the assay on OVCAR-3 ovarian, 107% in the assay on HS 578T breast and 98.8% with NCI/ADR-RES ovarian.
As to `O=C(CN1C(=O)NC2NC(=O)NC21)N/N=C/c1ccccc1[N+](=O)[O-]` (stereo not given), the growth in the assay on SR leukemia was 110%; in the assay with RPMI-8226 leukemia it was 109%; in the assay on OVCAR-8 ovarian, 104%; in the assay with OVCAR-5 ovarian, 108%; in the assay on OVCAR-4 ovarian, 99.6%; with SK-OV-3 ovarian it was 104%. Besides, the growth in the assay with IGROV1 ovarian was 107%; in the assay with OVCAR-3 ovarian it was 123%; in the assay with HS 578T breast, 107%; with NCI/ADR-RES ovarian, 105%.
With `O=C(/C=C/c1cccc(Cl)c1)c1ccc(Nc2nc(Nc3ccc(F)cc3)nc(Nc3ccc(Cl)cc3)n2)cc1`, the growth was 75.6% in the assay on SR leukemia; 5.94% (active) with RPMI-8226 leukemia; 92.8% in the assay with OVCAR-8 ovarian; 98% with OVCAR-5 ovarian; 111% with OVCAR-4 ovarian; 131% in the assay with SK-OV-3 ovarian. Also, the growth is 113% in the assay with IGROV1 ovarian, 130% in the assay on OVCAR-3 ovarian, 110% in the assay on HS 578T breast and 100% in the assay on NCI/ADR-RES ovarian.
Turning to `CN(C)CC1CCC(CN(C)C)C1=O` (stereo not given), the growth with SR leukemia was 59.7%; with RPMI-8226 leukemia it was 62.2%; in the assay on OVCAR-8 ovarian, 105%; with OVCAR-5 ovarian it was 122%; with OVCAR-4 ovarian, 115%; in the assay on SK-OV-3 ovarian, 105%. The growth in the assay with IGROV1 ovarian is 115%; in the assay on OVCAR-3 ovarian, 132%; in the assay with HS 578T breast it was 105%; with NCI/ADR-RES ovarian, 117%.
`CC1(C)CC(=O)C2=C(C1)N(c1ccc(OC(F)(F)F)cc1)C(N)=C(C#N)C2c1ccc(Br)cc1F` (stereo not given): the growth with SR leukemia is 76%; in the assay on RPMI-8226 leukemia it was 100%; in the assay with OVCAR-8 ovarian, 35.8%; with OVCAR-5 ovarian, 87.2%; in the assay on OVCAR-4 ovarian, 54.9%; in the assay with SK-OV-3 ovarian it was 61.2%. Besides, the growth in the assay with IGROV1 ovarian was 63.2%; in the assay with OVCAR-3 ovarian, 58%; in the assay on HS 578T breast, 23.7%; in the assay with NCI/ADR-RES ovarian, 35.3%.
Consider `CC(=O)Oc1ccc(N2C(=O)C(Cl)=C(Nc3cccc(C(F)(F)F)c3)C2=O)cc1`, for which the growth in the assay on SR leukemia was 80.4%; with RPMI-8226 leukemia it was 77.6%; in the assay with OVCAR-8 ovarian, 97.9%; with OVCAR-5 ovarian, 91.5%; in the assay on OVCAR-4 ovarian, 110%; with SK-OV-3 ovarian it was 87.9%. Besides, the growth in the assay on IGROV1 ovarian was 97.1%; in the assay with OVCAR-3 ovarian, 91.9%; with HS 578T breast it was 107%; in the assay on NCI/ADR-RES ovarian, 97.5%.
For `COc1cc2c(c(OC)c1OC)CCC(c1cccc(NC(=O)c3ccc(Br)cc3)c1)O2` (stereo not given), the growth with SR leukemia was 35%; in the assay on RPMI-8226 leukemia it was 56.8%; in the assay with OVCAR-8 ovarian, 85.3%; with OVCAR-5 ovarian, 93.3%; with OVCAR-4 ovarian it was 67.4%; in the assay on SK-OV-3 ovarian, 75%. For the same compound, the growth with IGROV1 ovarian was 71%; with OVCAR-3 ovarian, 90.8%; in the assay on HS 578T breast it was 90.4%; in the assay on NCI/ADR-RES ovarian it was 84.1%.
Turning to `COC(=O)c1c(C)nc(C)c2c1C(=O)C(Br)=C(NCc1ccccc1)C2=O`, the growth in the assay with SR leukemia is 27%; in the assay with RPMI-8226 leukemia it was 41.1%; in the assay on OVCAR-8 ovarian, 4.6% (active); in the assay on OVCAR-5 ovarian, 61.5%; in the assay on OVCAR-4 ovarian, -57.3% (active); in the assay with SK-OV-3 ovarian it was 109%. Further, the growth is 18% with IGROV1 ovarian, -12.7% (active) in the assay with OVCAR-3 ovarian, 76% with HS 578T breast and 3.37% (active) in the assay with NCI/ADR-RES ovarian.
For `CCOC(=O)C1=C(C)NC(=O)NC1c1c(Cl)n(CCCl)c2ccccc12` (stereo not given), the growth in the assay with SR leukemia is 102%; in the assay on RPMI-8226 leukemia, 77.3%; in the assay on OVCAR-8 ovarian, 96.7%; with OVCAR-5 ovarian, 101%; in the assay with OVCAR-4 ovarian it was 112%; with SK-OV-3 ovarian it was 104%. Further, the growth in the assay on IGROV1 ovarian is 103%; with OVCAR-3 ovarian, 98.5%; with HS 578T breast, 93.1%; with NCI/ADR-RES ovarian, 97.1%.
`NS(=O)(=O)c1ccccc1NC(=O)Nc1nc2ccccc2s1`: the growth was 94.4% in the assay with SR leukemia; 102% with RPMI-8226 leukemia; 100% with OVCAR-8 ovarian; 101% in the assay with OVCAR-5 ovarian; 93.3% in the assay on OVCAR-4 ovarian; 97.3% with SK-OV-3 ovarian. Besides, the growth in the assay on IGROV1 ovarian was 89.1%; in the assay with OVCAR-3 ovarian, 108%; in the assay with HS 578T breast it was 100%; in the assay on NCI/ADR-RES ovarian it was 99.7%.
For `CC(=O)N1N=C(c2ccc(Nc3nc(Nc4ccccc4)nc(Nc4ccccc4)n3)cc2)CC1c1cccc([N+](=O)[O-])c1` (stereo not given), the growth in the assay with SR leukemia was 83.8%; in the assay with RPMI-8226 leukemia it was 68%; in the assay with OVCAR-8 ovarian, 92.6%; in the assay with OVCAR-5 ovarian it was 87.6%; in the assay on OVCAR-4 ovarian, 91.2%; in the assay on SK-OV-3 ovarian, 103%. Also, the growth with IGROV1 ovarian is 79.4%; in the assay on OVCAR-3 ovarian, 98.1%; in the assay with HS 578T breast, 88.6%; in the assay with NCI/ADR-RES ovarian it was 94.7%.
As for `COc1ccc(C2=C(Nc3ccc(C(=O)Nc4ccccc4)cc3)C(=O)N(C)C2=O)cc1`, the growth in the assay on SR leukemia was 66.6%; with RPMI-8226 leukemia, 82.1%; with OVCAR-8 ovarian it was 91.5%; with OVCAR-5 ovarian, 100%; in the assay with OVCAR-4 ovarian it was 97.4%; with SK-OV-3 ovarian, 74.9%. For the same compound, the growth with IGROV1 ovarian was 97.7%; with OVCAR-3 ovarian, 109%; with HS 578T breast it was 110%; in the assay on NCI/ADR-RES ovarian, 87%.
